The results in this text go back to PubChem BioAssay (Tox21).

Records with an inconclusive call do not appear. Unmarked numbers belong to inactive results. Calls follow the shape of the full dose curve.
% is scaled to controls: 0 for no effect and ±100 for the full control effect.

This test is described as follows: qHTS assay to identify small molecule agonists of the progesterone receptor (PR) signaling pathway - cell viability counter screen (AID 1346799). Also: nearly all actives have a fitted effect of over 45% in size. The note with it: PR-UAS-bla HEK293T viability, CellTiter-Glo luminescence, 16 h; series mostly up to 92.4 µM; activity change, negative = cytotoxicity: at the top concentration. From the text:
National Center for Advancing Translational Sciences [NCATS]
NIH Chemical Genomics Center [NCGC]
U.S. Environmental Protection Agency [EPA]
National Institutes of Environmental Health Sciences [NIEHS]
National Toxicology Program [NTP]
U.S. Food and Drug Administration [FDA]
Progesterone receptor (PR), a nuclear hormone receptor, plays an important role in development, metabolic homeostasis and reproduction. It is activated by the steroid hormone progesterone. Endocrine disrupting chemicals (EDCs) and their interactions with steroid hormone receptors like PR causes disruption of normal endocrine function. To identify the compounds that stimulate PR signaling, a PR-UAS-bla GripTite cell line i.e. PR-UAS-bla HEK293T (Invitrogen, Carlsbad, CA, USA) containing a beta-lactamase reporter gene under the control of an UAS response element was used to screen Tox21 10K compound library. The cytotoxicity of the Tox21 compound library against the PR-bla cell line was tested in parallel by measuring the cell viability using CellTiter-Glo assay in the same wells.
Tox21 Assay Protocol Summary:
PR-UAS-bla HEK293T cells were dispensed at 3,000 cells/5 uL of assay medium containing 2% charcoal stripped FBS per well into black wall/clear-bottom 1536-well plates using a Multidrop Combi (ThermoFisher Scientific, Waltham, MA) dispenser. After the assay plates were incubated at a 37C and 5% CO2 for 6 hr, 23 nL of compounds dissolved in DMSO, positive controls or DMSO only was transferred to the assay plate by a Pintool station (Kalypsys, San Diego, CA). The plates were incubated at 37C and 5% CO2 for 16 hr. Then 1 uL of LiveBLAzer B/G FRET substrate was added using a Flying Reagent Dispenser (FRD, Aurora Discovery, San Diego, CA), the plates were incubated at room temperature for 2 hours, and fluorescence intensity was measured by an Envision plate reader (PerkinElmer, Shelton, CT). For cell viability readout that measures cytotoxicity, 4 uL/well of CellTiter-Glo reagent was added into the assay plates using a FRD. After 30 min incubation at room temperature, the luminescence intensity in the plates was measured using a ViewLux (PerkinElmer) plate reader.
(Quantitative high-throughput screening tests each substance at several concentrations.)
`O=C(O)CCCCCCCCCC(=O)O`: the “activity change, negative = cytotoxicity” value is -2.09%.
`CCCC[O][Al]([O]CCCC)[O]CCCC`: the “activity change, negative = cytotoxicity” value was -12.7%.
Under `COC(=O)c1ccc(C(=O)O)cc1` stands -0.287%.
Next, `CC(=O)OC1CCC(C(C)(C)C)CC1` (stereo not given): 7.09%; `O=Cc1ccc(C(=O)O)cc1`: 0.0642%.
Turning to `O=C(OOC(=O)c1ccccc1)c1ccccc1`, the “activity change, negative = cytotoxicity” value was -2.58% [at 42.5 µM].
Regarding `CC[C@@]1(c2ccccc2)NC(=O)N(C)C1=O`, the “activity change, negative = cytotoxicity” value is 0% [at 42.5 µM].
Under `CCC(C)(C)C` stands 1.59%; under `CC(C)(C)C(=O)CCc1ccc(Cl)cc1`, 6.01%; under `CC(=O)Oc1ccc(C(C)=O)cc1`, -2.9%.
Next, `CC(C)C[P+](C)(CC(C)C)CC(C)C`: -4.42%.
For `CN(C)c1ccncc1`, the “activity change, negative = cytotoxicity” value is 2.41%.
Next, `NNC(=O)OCc1ccccc1`: -1.32%; `CC(C)(C)C(=O)NCCCC(=O)O`: -2.53% [at 42.5 µM].
Under `CC1(C)S[C@@H]2[C@H](NC(=O)Cc3ccccc3)C(=O)N2[C@H]1C(=O)O` (tested in a mixture with another compound) stands 3.02% [at 42.5 µM]; under `N#CC1(N)CCCCC1`, 7.37%; under `O=C(O)COc1ccc2ccccc2c1`, -11.3%.
Under `O=C[C@@H](O)[C@H](O)[C@H](O)CO` stands 6.25%.
For the compound `COCCCOc1cc(C[C@@H](C[C@H](N)[C@@H](O)C[C@H](C(=O)NCC(C)(C)C(N)=O)C(C)C)C(C)C)ccc1OC`, the “activity change, negative = cytotoxicity” value was 7.55% [at 42.5 µM].
Under `CCCCCCCCCCCC(C)=O` stands -20.2%.
Under `C[C@@H]1NC(=O)[C@@H](N)CNC(=O)[C@H](C2CCNC(N)=N2)NC(=O)/C(=C/NC(N)=O)NC(=O)[C@H](CNC(=O)C[C@@H](N)CCCN)NC1=O` (stereo not given in full) stands -15.7% [at 0.349 µM]; under `CC(C)(C)NCC(O)COc1cccc2c1CCC(=O)N2` (stereo not given), 2.07% [at 42.5 µM].
Under `CCCC(=O)C(CC)Sc1ccoc1C` (stereo not given) stands 3.08%.
Turning to `CN1C(CCl)Nc2cc(Cl)c(S(N)(=O)=O)cc2S1(=O)=O` (stereo not given), the “activity change, negative = cytotoxicity” value was -3.43% [at 42.5 µM].
For `C=CCCCCCCCCOC(C)=O`, the “activity change, negative = cytotoxicity” value was 26.3%.
Under `O=C1c2ccccc2C(=O)N1CO` stands 7.21%; under `C[C@@H](CN1CC(=O)NC(=O)C1)N1CC(=O)NC(=O)C1`, -2.15% [at 42.5 µM].
Next, `N=C(N)N`: -4.64% [at 42.5 µM].
`CCCCCCC(=O)c1ccccc1`: the “activity change, negative = cytotoxicity” value was -2.57%.
Under `CC(=O)/C=C/C=C1/C2CCC(C2)C1(C)C` (stereo not given) stands -13.3% [at 42.5 µM].
Next, `C[C@@H]1CCC[C@H](C)N1CCCC(O)(c1ccccc1)c1ccccn1` (stereo not given in full): 2.35% [at 42.5 µM]; `CC(=O)Nc1ccc(OCCOCCOc2ccc(NC(C)=O)cc2)cc1`: -9.29% [at 42.5 µM].
Next, `C/C(=N\O)c1ccc(OCC(=O)N2CCCCC2)cc1`: 14.5% [at 42.5 µM]; `C=CC(C)(CCC=C(C)C)OC(=O)C(C)C` (stereo not given): -2.97%; `CCCCN(CCCC)CCCCCCN(CCCC)CCCC`: -2.98%.
For the compound `Cc1cc2c(cc1CC(=O)c1sccc1S(=O)(=O)Nc1onc(C)c1Cl)OCO2`, the “activity change, negative = cytotoxicity” value is -14.9% [at 42.5 µM].
Turning to `Cc1cc(C)c(N)c(Cl)c1`, the “activity change, negative = cytotoxicity” value is 2.11%.
Next, `C=CC(=O)OCC[N+](C)(C)C`: -0.856%; `O=C(O)Cc1ccccc1Oc1ccc(Cl)cc1Cl`: -10.8% [at 42.5 µM].
For the compound `Clc1ccc2c(c1)Nc1ccccc1S2`, the “activity change, negative = cytotoxicity” value is 0% [at 42.5 µM].
